About 13,000 (27%) of roughly 48,000 compounds showed an effect of 50% or more. The list shows a part of the results.
system: Wolbachia pipientis; experiment: Anti-Wolbachia Cell-Based Screen; assay type: functional; set-up: scale not given: in the data most compounds retested in dose-response had high values; settings: 5 µM

Compound | Percent Effect [%]
Cc1nccn1-c1ccc(C(C)NCc2cc[nH]n2)cc1 (stereo unspecified) | -2.741
CCOc1ncccc1CNC(=O)Nc1ccc(CC)cc1 | 115
COCCN(C(=O)c1cnccn1)c1nc2c(s1)CCc1c-2cnn1C | 99.99
CN(C)C1CCN(C(=O)c2cccc(S(=O)(=O)NCC3(C)COC3)c2)C1 (stereo unspecified) | 24.95
c1ccc(CCCN2CC(n3cccn3)C2)cc1 | 3.552
CC(C)NC(=O)[C@@H]1CN(C(=O)C2CC2)C[C@]12Cc1ccccc1C(=O)N2 | 129.2
Cc1ccc(C)c(-n2cc(CN3CC[C@@H](O)C3)c(-c3ccccc3)n2)c1 | 7.715
CCN1CCNC(=O)C12CCN(S(=O)(=O)c1ccc(OC)cc1)CC2 | 15.65
NC(=O)c1ccc(S(=O)(=O)NC(=O)COc2ccc3c(c2)CCC3)cc1 | -8.361
CCCC1(CNCc2ncc[nH]2)CCC1 | -4.212
CC(CNC(=O)c1ccc(=O)[nH]n1)N1CCc2ccccc21 (stereo unspecified) | 114.6
CCNc1cc2c(nn1)CCN(C(=O)CC1CCCCC1)C2 | -4.667
Cc1cc(-n2nc(C)nc2-c2cn(CCN)nn2)ccn1 | -45.52
O=C(NC1CCCC1)N1CC[C@H]2[C@H]1CCN2c1nncs1.O=C(O)C(F)(F)F | 1.453
O=C(NC1CC1)N1CC[C@@H](O)[C@@H]1Cc1ccccc1 | 101.4
c1cncc(-c2ccc3c(c2)C2(CCNCC2)CC3)c1 | 1.24
Cc1ccc(C)c(OC(C)C(=O)NCCNc2cccnc2)c1 (stereo unspecified) | 16.95
CCN(Cc1ccc(F)c(F)c1)Cc1nc2c(cnn2C)c(=O)[nH]1 | 128.6
Cc1ccc(N2CCCC3(COCCN(c4ccccn4)C3)C2)nn1.O=C(O)C(F)(F)F (stereo unspecified) | 88.94
COCCN1C[C@H]2CC[C@@H]1CN(C(=O)CCc1c(C)nn(C)c1C)C2 | 8.536
CCC(NC(=O)c1nn(C)cc1C(=O)O)c1ccc(C)cc1 (stereo unspecified) | 104.3
CC(Cn1ccnc1)NC(=O)NCCc1ccccn1 (stereo unspecified) | -12.71
N#Cc1cccnc1NCCNC(=O)N1CCCC(C(F)(F)F)C1 (stereo unspecified) | -23.68
CC(=O)NC1CCN(c2nc(N)nc3c2CCCC3)C1 (stereo unspecified) | 13.41

Compound | Percent Effect [%]
Cc1cc(C(=O)N2CCCC3(COCCN(c4ncccn4)C3)C2)[nH]n1.O=C(O)C(F)(F)F.O=C(O)C(F)(F)F (stereo unspecified) | -11.88
Cc1cnn(CC2CCCN2C(=O)c2cccc(CC#N)c2)c1 (stereo unspecified) | -7.7
CCc1nc(CCNC(=O)NC2CCN(C(C)C)C2)sc1C (stereo unspecified) | -28.06
Cc1ccc2c(c1)C1(CC2)CCN(CC(=O)O)CC1.O=C(O)C(F)(F)F | -2.152
O=C(Nc1ccccc1)N1CCn2c(nnc2C2CCCN2)C1 (stereo unspecified) | 106.2
CC(C)C(=O)NCC(=O)NCC1CCN(c2cnn(C)c(=O)c2)CC1 | -2.577
CC(C)(Oc1ccc(F)cc1)C(=O)NCc1ccco1 | -9.094
CCCc1nnc(N2CCC(N3CCCC3)CC2)o1 | 13.58
CC(=O)c1cc(C(=O)N2CCC(CC(C)C)C2)c(=O)[nH]c1C (stereo unspecified) | 6.103
c1csc(N2CCN(Cc3cc4n(n3)CCNC4)CC2)n1 | -2.451
CN(C)c1ccnc(N2CCC(NCCOc3ccccc3)CC2)n1 | -8.661
Cc1ccc(CN2CCO[C@@H]3C[C@@H](C(=O)NC(C)C)C[C@H]32)o1.O=C(O)C(F)(F)F | -8.614
C[C@@H](NC(=O)c1cnccn1)c1c(-c2ccc(F)cc2)noc1C(=O)O | 0.3029
CN1CCN(Cc2cn3c(n2)CN(Cc2ccccn2)CC3)CC1 | 100
CNC(=O)c1cc2c(nc1NCC(C)C)CCN(CC1CC1)CC2.O=C(O)C(F)(F)F.O=C(O)C(F)(F)F | 9.792
O=C(O)C(F)(F)F.O=S(=O)(C1CC1)N1CC[C@H](OCC2CC2)[C@@H]1Cc1cccnc1 | -0.6171
CN(C)CC(=O)N1CCc2sc(C(=O)N3CCOCC3)cc21 | 66.53
CN(CC(=O)NC1CCOCC1)C1CCCN(c2cccnn2)C1 (stereo unspecified) | 137.1
COc1cccc(CN(C)Cc2cccc(C#N)c2)c1OC | -9.148
COCCCN(Cc1cc(O)nc2ccccc12)C(=O)NC(C)C | 116.8
Cc1nnc(NC(=O)CN2CCCC2c2noc(C3CC3)n2)s1 (stereo unspecified) | -18.02
Cc1ccccc1C(CNc1ncnc2c1CCNC2)N(C)C (stereo unspecified) | 84.04
CC(C)N1CCOC(CC(=O)N2CCCN(Cc3cccs3)CC2)C1 (stereo unspecified) | 115.9
COCCCN1CCC(CNc2nccc(-c3cnn(C)c3)n2)C1 (stereo unspecified) | 0.7819

Compound | Percent Effect [%]
CC(Oc1ccccc1C(F)(F)F)C(=O)NCC(N)=O (stereo unspecified) | -1.247
CSC(CNS(N)(=O)=O)c1cccc(Cl)c1 (stereo unspecified) | -15.56
O=C(Nc1cc[nH]n1)c1ccc(COCC(F)(F)F)cc1 | 87.88
CCOc1ccccc1NC(=O)Nc1cc(N2CCCC2)ncn1 | -20.57
Nc1nc2c(c(N3CCOCC3)n1)CCN(C(=O)c1ccc[nH]1)CC2 | 39.51
Cc1ccc(-c2nnc(CN3CC[C@H](CO)[C@@H](O)C3)o2)n1C | -9.968
O=C(C1CC12CCC2)N1CCC(n2cc(-c3ccsc3)nn2)CC1 (stereo unspecified) | -51.66
CC(C)(C)C(O)CN1CCN(Cc2nccn2CC(F)(F)F)CC1 (stereo unspecified) | -1.053
COCCn1cc2c(n1)C(CNCc1nccs1)OCC2.O=C(O)C(F)(F)F.O=C(O)C(F)(F)F (stereo unspecified) | 108.5
CCNC(=O)C1(Cc2ccc(-c3ccccc3)cc2)CCCNC1 (stereo unspecified) | 160.5
CC(C)(C)CC(=O)N1CCC(n2cc(C3(O)CCCC3)nn2)CC1 | 20.32
Cn1cc(CN2CCc3onc(COc4cccnc4)c3C2)cn1.O=C(O)C(F)(F)F.O=C(O)C(F)(F)F | -7.028
O=C(Cn1[nH]c2ccccc2c1=O)N1CCCC(CC2CC2)(C(=O)O)C1 (stereo unspecified) | -7.331
Cc1nc(NC(=O)OC(C)(C)C)sc1C(N)=O | 1.161
CCNC(=O)C1CCCN1S(=O)(=O)c1sc(=O)[nH]c1C (stereo unspecified) | -8.251
N#Cc1cccnc1N1CCN(C(=O)c2cccs2)CC1 | -4.28
Cc1cc(NC(=O)NC(C)CN2CCN(c3ccccc3)CC2)on1 (stereo unspecified) | -17.45
CCc1cc(=O)[nH]c(-c2ccc(NCCc3ccc(O)cc3)nc2)n1 | -8.547
CCS(=O)(=O)N1CCN(CC(F)(F)F)CC1 | 6.417
N#Cc1ccc(OCC(O)CN2CCC(Cn3cccn3)CC2)cc1 (stereo unspecified) | 137.4
CCCc1nnsc1C(=O)N1CCN(CC(C)O)CC1.Cl (stereo unspecified) | 3.712
Cc1ccccc1[C@@H]1CN(Cc2c(C)noc2C)C[C@H]1C(=O)O | -12.73
COc1ccc(NC(=O)c2ccco2)c(N2CCN(C(C)=O)CC2)n1 | -1.999
